# Test results reported in article PMC5540273 (PLoS ONE, 2017).
# Legend:
# Conditions in all cases: concentration: 1 μM, replicates: in singlicate; n = 1
# PIM1 = system: PIM1
# PIM2 = system: PIM2
# PIM3 = system: PIM3
# PIP5K1A = system: PIP5K1A
# PIP5K1C = system: PIP5K1C
# PIP5K2B = system: PIP5K2B
# PIP5K2C = system: T1, PIP5K2C
# T1 construct: gene PIP4K2C
# PKAC-alpha = system: T2, PKAC-alpha
# T2 construct: gene PRKACA
# PKAC-beta = system: T3, PKAC-beta
# T3 construct: gene PRKACB
# PKMYT1 = system: PKMYT1
# 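Also: KINOMEscan kinase panel screen.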
smiles,measurement,setting,value
Cc1cccc(-c2nc(C)cc(Nc3ccncc3)n2)n1 [GSK257997],%Inh,PIM1,19%
same,%Inh,PIM2,0%
same,%Inh,PIM3,37%
same,%Inh,PIP5K1A,0%
same,%Inh,PIP5K1C,39%
same,%Inh,PIP5K2B,7%
same,%Inh,PIP5K2C,0%
same,%Inh,PKAC-alpha,3%
same,%Inh,PKAC-beta,17%
same,%Inh,PKMYT1,12%
Cc1c(O)cccc1Nc1ccnc2ccc(C(F)(F)F)cc12.Cl [GW466413],%Inh,PIM1,8%
same,%Inh,PIM2,0%
same,%Inh,PIM3,0%
same,%Inh,PIP5K1A,32%
same,%Inh,PIP5K1C,11%
same,%Inh,PIP5K2B,0%
same,%Inh,PIP5K2C,30%
same,%Inh,PKAC-alpha,0%
same,%Inh,PKAC-beta,3%
same,%Inh,PKMYT1,39%
Cc1ccc(NC(=O)Nc2cc(C(C)(C)C)nn2-c2ccccc2)cc1 [GSK1014915],%Inh,PIM1,0%
same,%Inh,PIM2,0%
same,%Inh,PIM3,0%
same,%Inh,PIP5K1A,0%
same,%Inh,PIP5K1C,29%
same,%Inh,PIP5K2B,12%
same,%Inh,PIP5K2C,3%
same,%Inh,PKAC-alpha,0%
same,%Inh,PKAC-beta,0%
same,%Inh,PKMYT1,14%
Cc1nnc(-c2ccc3occ(-c4ccc(S(C)=O)cc4)c3c2)[nH]1 (stereo not drawn),%Inh,PIM1,32%
same,%Inh,PIM2,58%
same,%Inh,PIM3,35%
same,%Inh,PIP5K1A,0%
same,%Inh,PIP5K1C,63%
same,%Inh,PIP5K2B,35%
same,%Inh,PIP5K2C,61%
same,%Inh,PKAC-alpha,9%
same,%Inh,PKAC-beta,0%
same,%Inh,PKMYT1,21%
O=C(Nc1ccccc1)Nc1cccc(Oc2ccc3nccn3n2)c1,%Inh,PIM1,0%
same,%Inh,PIM2,2%
same,%Inh,PIM3,0%
same,%Inh,PIP5K1A,9%
same,%Inh,PIP5K1C,49%
same,%Inh,PIP5K2B,15%
same,%Inh,PIP5K2C,48%
same,%Inh,PKAC-alpha,48%
same,%Inh,PKAC-beta,70%
same,%Inh,PKMYT1,0%
COc1ccccc1CNC(=O)c1cc(C(=O)c2ccccc2C)c[nH]1 [GSK364507],%Inh,PIM1,0%
same,%Inh,PIM2,0%
same,%Inh,PIM3,0%
same,%Inh,PIP5K1A,0%
same,%Inh,PIP5K1C,26%
same,%Inh,PIP5K2B,8%
same,%Inh,PIP5K2C,25%
same,%Inh,PKAC-alpha,0%
same,%Inh,PKAC-beta,0%
same,%Inh,PKMYT1,0%
CC(=O)Nc1nc2cnc(Nc3cc(NC(=O)c4cccc(CCC#N)c4)ccc3C)nc2s1,%Inh,PIM1,5%
same,%Inh,PIM2,19%
same,%Inh,PIM3,9%
same,%Inh,PIP5K1A,13%
same,%Inh,PIP5K1C,0%
same,%Inh,PIP5K2B,45%
same,%Inh,PIP5K2C,4%
same,%Inh,PKAC-alpha,15%
same,%Inh,PKAC-beta,0%
same,%Inh,PKMYT1,0%
COc1cc2nccc(Nc3ccc(NC(=O)c4ccc(C)cc4)c(O)c3)c2cc1OC.Cl [GW440132],%Inh,PIM1,0%
same,%Inh,PIM2,0%
same,%Inh,PIM3,0%
same,%Inh,PIP5K1A,0%
same,%Inh,PIP5K1C,50%
same,%Inh,PIP5K2B,0%
same,%Inh,PIP5K2C,4%
same,%Inh,PKAC-alpha,12%
same,%Inh,PKAC-beta,0%
same,%Inh,PKMYT1,4%
Cn1cncc1-c1ccc2ncnc(Nc3ccc(OCc4ccccc4)cc3)c2c1 [GW320571],%Inh,PIM1,0%
same,%Inh,PIM2,2%
same,%Inh,PIM3,0%
same,%Inh,PIP5K1A,0%
same,%Inh,PIP5K1C,16%
same,%Inh,PIP5K2B,17%
same,%Inh,PIP5K2C,76%
same,%Inh,PKAC-alpha,0%
same,%Inh,PKAC-beta,8%
same,%Inh,PKMYT1,8%
Cl.NC(=O)c1cccc(Nc2nccc(Nc3ccc(Oc4cccc(Cl)c4)c(Cl)c3)n2)c1 [GW659008],%Inh,PIM1,15%
same,%Inh,PIM2,0%
same,%Inh,PIM3,1%
same,%Inh,PIP5K1A,15%
same,%Inh,PIP5K1C,45%
same,%Inh,PIP5K2B,32%
same,%Inh,PIP5K2C,60%
same,%Inh,PKAC-alpha,0%
same,%Inh,PKAC-beta,0%
same,%Inh,PKMYT1,0%
CCn1c(-c2cccnc2O)nc2cnccc21 [SB-736715],%Inh,PIM1,0%
same,%Inh,PIM2,0%
same,%Inh,PIM3,0%
same,%Inh,PIP5K1A,0%
same,%Inh,PIP5K1C,0%
same,%Inh,PIP5K2B,0%
same,%Inh,PIP5K2C,19%
same,%Inh,PKAC-alpha,4%
same,%Inh,PKAC-beta,0%
same,%Inh,PKMYT1,0%
Cc1c(Cn2ccn3c(=O)cc(N4CCOCC4)nc23)cccc1C(F)(F)F [GSK2289044],%Inh,PIM1,0%
same,%Inh,PIM2,0%
same,%Inh,PIM3,4%
same,%Inh,PIP5K1A,0%
same,%Inh,PIP5K1C,10%
same,%Inh,PIP5K2B,15%
same,%Inh,PIP5K2C,0%
same,%Inh,PKAC-alpha,11%
same,%Inh,PKAC-beta,0%
same,%Inh,PKMYT1,0%
Cc1cc(NCC(c2ccccc2)c2ccccc2)nc(NCc2ccc(C(F)(F)F)cc2)n1 [GW497681],%Inh,PIM1,12%
same,%Inh,PIM2,0%
same,%Inh,PIM3,0%
same,%Inh,PIP5K1A,0%
same,%Inh,PIP5K1C,53%
same,%Inh,PIP5K2B,8%
same,%Inh,PIP5K2C,0%
same,%Inh,PKAC-alpha,0%
same,%Inh,PKAC-beta,0%
same,%Inh,PKMYT1,0%
NC(=O)c1nnc2ccccc2c1N,%Inh,PIM1,1%
same,%Inh,PIM2,0%
same,%Inh,PIM3,0%
same,%Inh,PIP5K1A,0%
same,%Inh,PIP5K1C,38%
same,%Inh,PIP5K2B,0%
same,%Inh,PIP5K2C,13%
same,%Inh,PKAC-alpha,13%
same,%Inh,PKAC-beta,16%
same,%Inh,PKMYT1,15%
CS(=O)(=O)c1ccc(-c2nc3n(c2-c2ccncc2)CCC3)cc1 [SKF-105942],%Inh,PIM1,0%
same,%Inh,PIM2,0%
same,%Inh,PIM3,0%
same,%Inh,PIP5K1A,4%
same,%Inh,PIP5K1C,13%
same,%Inh,PIP5K2B,21%
same,%Inh,PIP5K2C,7%
same,%Inh,PKAC-alpha,0%
same,%Inh,PKAC-beta,0%
same,%Inh,PKMYT1,0%
Cc1cc(-c2ccc3c(c2)CC[C@@H](N[C@@H](C)c2ccccc2)C3)cnc1N.Cl [GW412617],%Inh,PIM1,11%
same,%Inh,PIM2,0%
same,%Inh,PIM3,0%
same,%Inh,PIP5K1A,0%
same,%Inh,PIP5K1C,34%
same,%Inh,PIP5K2B,14%
same,%Inh,PIP5K2C,0%
same,%Inh,PKAC-alpha,0%
same,%Inh,PKAC-beta,9%
same,%Inh,PKMYT1,0%
Cl.c1ccc(-c2n[nH]cc2-c2ccnc(-c3ccc(CN4CCOCC4)cc3)c2)nc1 [GW776245],%Inh,PIM1,13%
same,%Inh,PIM2,13%
same,%Inh,PIM3,15%
same,%Inh,PIP5K1A,0%
same,%Inh,PIP5K1C,27%
same,%Inh,PIP5K2B,30%
same,%Inh,PIP5K2C,0%
same,%Inh,PKAC-alpha,10%
same,%Inh,PKAC-beta,13%
same,%Inh,PKMYT1,0%
Cc1ccc(-c2cc(-c3c[nH]nc3-c3ccccn3)ccn2)cc1 [GW684088],%Inh,PIM1,20%
same,%Inh,PIM2,0%
same,%Inh,PIM3,2%
same,%Inh,PIP5K1A,50%
same,%Inh,PIP5K1C,71%
same,%Inh,PIP5K2B,8%
same,%Inh,PIP5K2C,67%
same,%Inh,PKAC-alpha,30%
same,%Inh,PKAC-beta,0%
same,%Inh,PKMYT1,0%
